Reference: ChEMBL document CHEMBL3433997, “St. Jude Leishmania screening dataset” (2016)

target: Hexose transporter 1 (Plasmodium falciparum) (UniProt O97467); experiment: ST_JUDE_LEISH: Cytotoxicity at 2uM final concentration against transgenic Leishmania Mexicana promastigotes LmPfHT that are glucose transport deficient and complemented with the Plasmodium falciparum hexose transporter. Activity is measured by DNA content using SYBR green in vitro; type: functional

Structure (SMILES)	inhibition [%]
COc1ccc(O)c(C(=O)NCCc2ccc(OC)c(-c3ccc(C(C)(C)C)cc3)c2)c1	5.01
N=C(N)NCCCCN(Cc1ccccc1)c1ccccc1	3.53
COc1ccc2c(c1)CCCC2C(C)NCC(O)c1cccc(C(F)(F)F)c1 (stereo not given)	5.98
O=C(Cn1c(=O)cnc2ccccc21)Nc1cccc(C(=O)Nc2cccc(C(F)(F)F)c2)c1	3.37
COCCNCc1ccc(-c2ccc(CNc3ccc4ncccc4c3)cc2)cc1	4.18
O=C(NC1CCC(N2CCC(Cc3ccc(F)cc3)CC2)CC1)c1cc2ccccc2[nH]1 (stereo not given)	0.08
C=CCNC(=O)CCCNC(=N)N	1.22
O=C(Nc1ccc(Br)c(C(F)(F)F)c1)c1cccc([N+](=O)[O-])c1	2.2
CC1(C)N=C(N)N=C(N)C1c1ccc(Cl)cc1 (stereo not given)	5.72
CC(=O)c1cccc(NC(=O)NC2CCN(CCCCCNC(=O)/C=C/c3ccc(Cl)c(Cl)c3)CC2)c1	2.6
OC(COc1ccccc1-c1nc2ccccc2o1)CN1CCCN(CCc2ccccc2)CC1 (stereo not given)	-1.19
COc1ccc(-c2cccc(NC(=O)c3cccc(C#N)c3)c2)cc1CN1CCCC1	15.9
CCCNCc1ccc(-c2ccc(CN(CCOC)C(=O)CCCOCc3ccccc3)cc2)nc1	1.41
Cc1c(Cc2ccccc2)c(=O)oc2c(C)c3c(cc12)CN(CC(C)c1ccccc1)CO3 (stereo not given)	4.73
CC1Cc2ccccc2N1CC(=O)Nc1cc(C(F)(F)F)ccc1-n1cncn1 (stereo not given)	2.01
CCN(c1ccccc1)S(=O)(=O)c1ccc(OC)c(NC(=O)c2cccc(C(F)(F)F)c2)c1	7.45
CCCCc1cc(NCc2ccncc2)nc(Nc2ccc(OC)cc2)n1	5.76
C(=N\Nc1nccc2sc(-c3ccccc3)cc12)/c1cccnc1	3.5
Cc1cc(OCCCN2CCC(NS(=O)(=O)c3ccc(Cl)c(Cl)c3)C2)c2ccccc2n1 (stereo not given)	4.67
CC(=O)c1c(C)[nH]c(C(=O)Nc2ccc(-c3nc4ccc(C)cc4s3)cc2)c1C	-4.21

Structure (SMILES)	inhibition [%]
CC(C)(C)OC(=O)Cn1cnc2cc(NC(=O)c3cc([N+](=O)[O-])cc([N+](=O)[O-])c3)ccc21	4.11
O=C1NC(c2ccc(N3CCCCCC3)cc2)Nc2ccccc21 (stereo not given)	4.82
CCCCN(CCCC)CCCCNc1c2ccccc2nc2ccccc12	31.3
O=C(Nc1ccc(Cl)c(Cl)c1)Nc1ccc2nccc(N3CCN(Cc4ccccc4)CC3)c2c1	0.94
COc1ccc2c(=NN=C(C)c3ccccn3)cc(C)[nH]c2c1	9.51
COc1cc(OC)cc(C(=O)N2CCOC(CCN3CCC(c4ccccc4)CC3)(c3ccc(Cl)c(Cl)c3)C2)c1 (stereo not given)	-0.92
O=C(NCC1CCN(Cc2cccc(C(F)(F)F)c2)C1)c1cc(-c2cccc(Cl)c2)cs1 (stereo not given)	1.37
CSCCC(C(=O)O)N1C(=O)c2ccccc2C1=O (stereo not given)	1.03
COc1ccc2[nH]c(C)cc(=NN=Cc3ccccc3Cl)c2c1	5.23
O=C(Nc1ccc(-c2nc3ccccc3[nH]2)cc1)c1ccc(S(=O)(=O)N2CCCCC2)cc1	4.17
CN1CCN(CCCN(Cc2ccc(-c3cccc(CNC4CCCC4)c3)cc2)C(=O)/C=C/c2ccccc2)CC1	9.42
CNCc1ccc(-c2ccc3ccnc(N)c3c2)cc1	5.56
Cc1ccc(CN2CCN(Cc3cccc(NC(=O)c4ccc5ccccc5c4)c3)CC2)cc1C	1.87
Fc1ccc2[nH]c(-c3ccc(-c4cccc(CN5CCN(CCN6CCOCC6)CC5)c4)cc3)nc2c1	3.16
CC(CN(C)C)C(=O)Nc1cccc(-c2ccc(-c3nc4cc(C(F)(F)F)ccc4[nH]3)cc2)c1 (stereo not given)	9.17
CCc1cn2c3c(cc(C(=O)N[C@@H](Cc4ccccc4)[C@H](O)CNCC(C)C)cc13)N(C)S(=O)(=O)CC2	4.71
CCN(CC)CCN(Cc1ccc(-c2ccc(C(F)(F)F)cc2)cc1)C(=O)Cn1c(CCC2CCCCC2)nc(=O)c2ccccc21	1.35
CC(C)C[C@H](NC(=O)c1ccc(OCCN2CCOCC2)cc1)C(=O)N[C@H](/C=N/N1CCNC1=O)CCc1ccccc1	6.05
Cc1cccc(CNc2ncc(C)c(NCCC(=O)Nc3ccccc3)n2)c1	12.7
O=C(/C=C/c1ccc(C(F)(F)F)cc1)NCCCCCN1CCCN(C(=O)Nc2ccc(Cl)c(Cl)c2)CC1	-0.09

target: Glucose transporter (Leishmania mexicana) (UniProt O61059); experiment: ST_JUDE_LEISH: Cytotoxicity at 2uM final concentration against transgenic Leishmania Mexicana promastigotes LmGT2 that are glucose transport deficient and complemented with the L. Mexicana glucose transporter 2. Activity is measured by DNA content using SYBR green in vitro; type: functional

Structure (SMILES)	inhibition [%]
COc1ccc(O)c(C(=O)NCCc2ccc(OC)c(-c3ccc(C(C)(C)C)cc3)c2)c1	4.69
N=C(N)NCCCCN(Cc1ccccc1)c1ccccc1	3.86
COc1ccc2c(c1)CCCC2C(C)NCC(O)c1cccc(C(F)(F)F)c1 (stereo not given)	6.3
O=C(Cn1c(=O)cnc2ccccc21)Nc1cccc(C(=O)Nc2cccc(C(F)(F)F)c2)c1	1.93
COCCNCc1ccc(-c2ccc(CNc3ccc4ncccc4c3)cc2)cc1	1.36
O=C(NC1CCC(N2CCC(Cc3ccc(F)cc3)CC2)CC1)c1cc2ccccc2[nH]1 (stereo not given)	0.47
C=CCNC(=O)CCCNC(=N)N	-0.35
O=C(Nc1ccc(Br)c(C(F)(F)F)c1)c1cccc([N+](=O)[O-])c1	-0.11
CC1(C)N=C(N)N=C(N)C1c1ccc(Cl)cc1 (stereo not given)	3.51
CC(=O)c1cccc(NC(=O)NC2CCN(CCCCCNC(=O)/C=C/c3ccc(Cl)c(Cl)c3)CC2)c1	5.52
OC(COc1ccccc1-c1nc2ccccc2o1)CN1CCCN(CCc2ccccc2)CC1 (stereo not given)	-0.36
COc1ccc(-c2cccc(NC(=O)c3cccc(C#N)c3)c2)cc1CN1CCCC1	5.27
CCCNCc1ccc(-c2ccc(CN(CCOC)C(=O)CCCOCc3ccccc3)cc2)nc1	0.45
Cc1c(Cc2ccccc2)c(=O)oc2c(C)c3c(cc12)CN(CC(C)c1ccccc1)CO3 (stereo not given)	5.8
CC1Cc2ccccc2N1CC(=O)Nc1cc(C(F)(F)F)ccc1-n1cncn1 (stereo not given)	-1.95
CCN(c1ccccc1)S(=O)(=O)c1ccc(OC)c(NC(=O)c2cccc(C(F)(F)F)c2)c1	7.82
CCCCc1cc(NCc2ccncc2)nc(Nc2ccc(OC)cc2)n1	3.3
C(=N\Nc1nccc2sc(-c3ccccc3)cc12)/c1cccnc1	3.16
Cc1cc(OCCCN2CCC(NS(=O)(=O)c3ccc(Cl)c(Cl)c3)C2)c2ccccc2n1 (stereo not given)	3.91
CC(=O)c1c(C)[nH]c(C(=O)Nc2ccc(-c3nc4ccc(C)cc4s3)cc2)c1C	2.35

Structure (SMILES)	inhibition [%]
CC(C)(C)OC(=O)Cn1cnc2cc(NC(=O)c3cc([N+](=O)[O-])cc([N+](=O)[O-])c3)ccc21	3.89
O=C1NC(c2ccc(N3CCCCCC3)cc2)Nc2ccccc21 (stereo not given)	2.21
CCCCN(CCCC)CCCCNc1c2ccccc2nc2ccccc12	12.3
O=C(Nc1ccc(Cl)c(Cl)c1)Nc1ccc2nccc(N3CCN(Cc4ccccc4)CC3)c2c1	3.64
COc1ccc2c(=NN=C(C)c3ccccn3)cc(C)[nH]c2c1	4.08
COc1cc(OC)cc(C(=O)N2CCOC(CCN3CCC(c4ccccc4)CC3)(c3ccc(Cl)c(Cl)c3)C2)c1 (stereo not given)	-1.58
O=C(NCC1CCN(Cc2cccc(C(F)(F)F)c2)C1)c1cc(-c2cccc(Cl)c2)cs1 (stereo not given)	-3.57
CSCCC(C(=O)O)N1C(=O)c2ccccc2C1=O (stereo not given)	0.77
COc1ccc2[nH]c(C)cc(=NN=Cc3ccccc3Cl)c2c1	1.92
O=C(Nc1ccc(-c2nc3ccccc3[nH]2)cc1)c1ccc(S(=O)(=O)N2CCCCC2)cc1	0.68
CN1CCN(CCCN(Cc2ccc(-c3cccc(CNC4CCCC4)c3)cc2)C(=O)/C=C/c2ccccc2)CC1	6.94
CNCc1ccc(-c2ccc3ccnc(N)c3c2)cc1	3.23
Cc1ccc(CN2CCN(Cc3cccc(NC(=O)c4ccc5ccccc5c4)c3)CC2)cc1C	4.04
Fc1ccc2[nH]c(-c3ccc(-c4cccc(CN5CCN(CCN6CCOCC6)CC5)c4)cc3)nc2c1	1.99
CC(CN(C)C)C(=O)Nc1cccc(-c2ccc(-c3nc4cc(C(F)(F)F)ccc4[nH]3)cc2)c1 (stereo not given)	4.86
CCc1cn2c3c(cc(C(=O)N[C@@H](Cc4ccccc4)[C@H](O)CNCC(C)C)cc13)N(C)S(=O)(=O)CC2	3.3
CCN(CC)CCN(Cc1ccc(-c2ccc(C(F)(F)F)cc2)cc1)C(=O)Cn1c(CCC2CCCCC2)nc(=O)c2ccccc21	0.43
CC(C)C[C@H](NC(=O)c1ccc(OCCN2CCOCC2)cc1)C(=O)N[C@H](/C=N/N1CCNC1=O)CCc1ccccc1	4.07
Cc1cccc(CNc2ncc(C)c(NCCC(=O)Nc3ccccc3)n2)c1	6.61
O=C(/C=C/c1ccc(C(F)(F)F)cc1)NCCCCCN1CCCN(C(=O)Nc2ccc(Cl)c(Cl)c2)CC1	-0.19
